In PubChem BioAssay AID977607 (Broad Institute, 2014):
Among all 1,500 compounds or so, about 460 (31%) were called active. About 1% were inconclusive and are not listed. The list is a sample of the results. Measured potencies and affinities stand elsewhere. A number with no mark means an inactive call.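 Rule for the calls: active = curve reaches 40% activation over neutral controls at an AC40 no higher than the top valid tested concentration; inconclusive = no clear call, values can overlap the other calls; inactive = signal moving opposite to the expected increase, and the rest.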

Test: GLuc-reported insulin release enhancers, glucose-stimulated beta cells – cell-based, INS-1E, Gaussia luciferase, luminescence, cherry-pick, set 2, dose response (AID 977607);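 note: 0% = median of the plate neutral control wells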
Details: INS-1E GLuc insulin secretion reporter, 2-3 h, active compounds read high; at 35 µM, 100% = signal doubled over neutral wells unless noted

SMILES	max activation
O=C(c1ccccc1F)N1CCCC(N2CCN(Cc3ccc4c(c3)OCO4)CC2)C1 (stereo unspecified)	-12.4% [at 0.0016 µM, 100% = signal doubled over neutral wells]
CCCNC(=O)C1(C)CCN(C(=O)c2cccc(C(F)(F)F)c2)C1 (stereo unspecified)	-15.8% [at 0.135 µM, 100% = signal doubled over neutral wells]
CCCCc1nnc2c(N(C)S(=O)(=O)c3ccccc3)nc3ccccc3n12	-17.8% [at 0.015 µM, 100% = signal doubled over neutral wells]
Cc1cccc(N2CCN(C(=O)c3cccn4c(=O)c5c(C)c(C)sc5nc34)CC2)c1C	-13.3% [at 0.046 µM, 100% = signal doubled over neutral wells]
COC(=O)C1CCN(c2cc(Cl)nc(N)n2)CC1	30.9%
NC(=O)c1cc2cc(Cl)ccc2o/c1=N/NC(=O)c1cccs1	-12.9% [at 0.135 µM, 100% = signal doubled over neutral wells]
N#CCCN(Cc1ccccc1)C(=O)c1cccs1	-20.9% [at 11 µM, 100% = signal doubled over neutral wells]
CCOC(=O)c1cc(CC)sc1NC(=O)COC(=O)c1cnccn1	-18.2% [at 0.005 µM, 100% = signal doubled over neutral wells]
CCOc1ncccc1C(=O)NCc1cccc(OC)c1	-19.1% [at 0.0016 µM, 100% = signal doubled over neutral wells]
COc1cccc(CNC(=O)c2cccnc2Sc2ccccc2)c1	-18.8% [at 0.0016 µM, 100% = signal doubled over neutral wells]
CCOc1ccc(CCNC(=O)COC(=O)c2nccnc2N)cc1OCC	16.3% [at 0.42 µM, 100% = signal doubled over neutral wells]
C/C(Cl)=C\Cn1c(N2CCCC2)nc2c1c(=O)[nH]c(=O)n2C	-16.5% [at 0.0016 µM, 100% = signal doubled over neutral wells]
COc1ccc(NC(=O)Cc2c(SC)c3ccccc3n2Cc2ccccc2)cc1	28.7% [at 1.2 µM, 100% = signal doubled over neutral wells]
CCCCC(=O)N(C)c1c(CC)nc2c(OCc3ccc(C(F)(F)F)cc3)cccn12	-15.2%
CCc1nc2c(OCc3ccccc3C(=O)OC)cccn2c1N(C)C(=O)c1ccncc1	-29.4%
C[C@@H]1CN([C@@H](C)CO)C(=O)c2cccc(NC(=O)Nc3ccc(C(F)(F)F)cc3)c2O[C@H]1CN(C)Cc1ccc(Cl)c(Cl)c1	-26.5% [at 11 µM, 100% = signal doubled over neutral wells]

SMILES	max activation
C[C@@H]1CN([C@H](C)CO)C(=O)c2cc(C#CCc3ccccc3)cnc2O[C@H]1CN(C)C(=O)C1CCC1	25.2% [at 0.015 µM, 100% = signal doubled over neutral wells]
COCC(=O)N(C)C[C@H]1Oc2cc(Br)ccc2S(=O)(=O)N([C@H](C)CO)C[C@H]1C	-5.77% [at 0.046 µM, 100% = signal doubled over neutral wells]
C[C@H](CO)N1C[C@H](C)[C@@H](CN(C)C(=O)CC2CC2)Oc2cc(C#CC(C)(C)O)ccc2S1(=O)=O	36.4% [at 0.046 µM, 100% = signal doubled over neutral wells]
C[C@H]1CN([C@@H](C)CO)C(=O)c2ccccc2-c2ccccc2CO[C@@H]1CN(C)Cc1cccc(C(F)(F)F)c1	-39% [at 11 µM, 100% = signal doubled over neutral wells]
C[C@H]1CN([C@@H](C)CO)C(=O)c2ccccc2-c2ccccc2CO[C@@H]1CN(C)Cc1ccc(Cl)c(Cl)c1	-38.4% [at 3.8 µM, 100% = signal doubled over neutral wells]
C[C@@H]1CN([C@H](C)CO)S(=O)(=O)c2ccc(-c3ccc(C#N)cc3)cc2O[C@H]1CN(C)C	15.6% [at 0.046 µM, 100% = signal doubled over neutral wells]
C[C@@H]1CN([C@H](C)CO)C(=O)c2cc(C#CCN(C)C)cnc2O[C@H]1CN(C)S(=O)(=O)c1cn(C)cn1	31.4% [at 0.015 µM, 100% = signal doubled over neutral wells]
COc1ccc(-c2nc3cccc(C)n3c2NCc2ccco2)cc1OC	-14.6% [at 1.2 µM, 100% = signal doubled over neutral wells]
CN(C)c1ccc(CC(=O)N2CCCCC2c2cc(C(=O)Nc3ccccc3Cl)no2)cc1 (stereo unspecified)	-48.9%
CCCc1c(C)c2ccc(OCC(C)=O)cc2oc1=O	-16.6% [at 0.005 µM, 100% = signal doubled over neutral wells]
CCOC(=O)N1CCN(S(=O)(=O)c2ccc3c4c(cccc24)C(=O)N3)CC1	37.4% [at 0.42 µM, 100% = signal doubled over neutral wells]
C[C@@H]1CN([C@H](C)CO)C(=O)Cc2cc(NC(=O)CCCN(C)C)ccc2O[C@H]1CN(C)Cc1ccc(-c2ccccc2)cc1	19.8%
C[C@H](CO)N1C[C@H](C)[C@@H](CN(C)C(=O)Cc2ccccn2)Oc2cc(C#C[C@@H](C)O)ccc2S1(=O)=O	-20.3% [at 0.135 µM, 100% = signal doubled over neutral wells]
C[C@@H]1CN([C@@H](C)CO)C(=O)CCCn2nncc2CO[C@H]1CN(C)Cc1ccccc1	-19.1% [at 0.015 µM, 100% = signal doubled over neutral wells]
C[C@H]1CN([C@@H](C)CO)C(=O)c2cc(C#CCc3ccccc3)cnc2O[C@@H]1CN(C)C(=O)C1CC1	-42.9%
